Laboratory results: PubChem BioAssay (NCATS)
Results filed as inconclusive are left out. Activity calls are given as the source filed them. Calls follow the shape of the dose curve; as a rule, active = well fitted curve in the direction sought with a large enough effect; inconclusive = small, poorly fitted or top-dose-only effect, or another doubt; inactive = no such curve, though single readings can be large; an effect the other way counts as inactive or inconclusive.

Legend:
[1] = biological target: Rap guanine nucleotide exchange factor 3 (Homo sapiens) (UniProt O95398); assay: Confirmatory qHTS for antagonist of cAMP-regulated guanine nucleotide exchange factor 3 (EPAC1) (AID 1645880); conditions: EPAC1 Rap1B-BODIPY-GDP exchange, fluorescence; activity, negative = inhibition: at 115 µM (top of the series); also: nearly all actives have a fitted effect of over 55% in size; also: potency is read from the fitted curve at half-maximal effect;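 as to activity, negative = inhibition: plate controls were DMSO only for no effect and full effect of the ATA control for full effect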
Sequence of Rap guanine nucleotide exchange factor 3 (Homo sapiens) (O95398 whole entry, looked up): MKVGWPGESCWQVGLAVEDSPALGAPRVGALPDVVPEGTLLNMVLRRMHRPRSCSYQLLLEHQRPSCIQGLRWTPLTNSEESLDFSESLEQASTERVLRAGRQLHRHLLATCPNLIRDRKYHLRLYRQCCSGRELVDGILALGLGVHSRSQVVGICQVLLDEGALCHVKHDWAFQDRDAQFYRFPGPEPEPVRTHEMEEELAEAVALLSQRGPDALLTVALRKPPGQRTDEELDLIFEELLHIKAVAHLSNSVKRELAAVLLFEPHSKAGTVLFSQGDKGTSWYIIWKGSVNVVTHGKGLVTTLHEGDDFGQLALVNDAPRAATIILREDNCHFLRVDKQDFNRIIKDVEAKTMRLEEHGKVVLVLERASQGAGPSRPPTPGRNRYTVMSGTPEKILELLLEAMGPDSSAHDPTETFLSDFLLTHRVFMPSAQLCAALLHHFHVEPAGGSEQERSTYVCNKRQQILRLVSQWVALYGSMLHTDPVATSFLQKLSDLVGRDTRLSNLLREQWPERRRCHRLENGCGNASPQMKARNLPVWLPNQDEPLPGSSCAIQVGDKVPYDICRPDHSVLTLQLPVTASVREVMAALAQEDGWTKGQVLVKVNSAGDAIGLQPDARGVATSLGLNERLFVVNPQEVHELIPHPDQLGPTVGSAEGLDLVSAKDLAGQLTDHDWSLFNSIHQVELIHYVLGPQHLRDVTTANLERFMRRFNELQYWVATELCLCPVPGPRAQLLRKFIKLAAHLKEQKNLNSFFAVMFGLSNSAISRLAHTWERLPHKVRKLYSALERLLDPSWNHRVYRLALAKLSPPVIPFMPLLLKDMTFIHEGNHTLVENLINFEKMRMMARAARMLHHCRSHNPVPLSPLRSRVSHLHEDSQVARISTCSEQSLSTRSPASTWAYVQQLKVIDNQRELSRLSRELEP
In short: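 Nucleotide exchange uses 100 nM EPAC1, 250 nM RAP1B-BODIPY-GDP and 50 uM GDP, with compounds in a concentration-titration series. After 5 min at room temperature, fluorescence (480 nm ex/540 nm em) is read every 5 min for 30 min. Data are normalized to control ATA and DMSO.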

[2] = biological target: Rap guanine nucleotide exchange factor 3 (Homo sapiens) (UniProt O95398); assay: Confirmatory qHTS for agonist of cAMP-regulated guanine nucleotide exchange factor 3 (EPAC1) (AID 1645881); conditions: EPAC1 Rap1B BODIPY-GDP exchange fluorescence; series mostly up to 154 µM; also: nearly all actives have a fitted effect of over 75% in size; also: potency is read from the fitted curve at half-maximal effect;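 as to activation: EPAC1 catalysed release of BODIPY-GDP from Rap1B seen as fluorescence loss; 100% = effect of cAMP agonist control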
[3] = biological target: Rap guanine nucleotide exchange factor 4 (Homo sapiens) (UniProt Q8WZA2); assay: Confirmatory qHTS for agonist of cAMP-regulated guanine nucleotide exchange factor 4 (EPAC2) (AID 1645884); conditions: EPAC2 GEF activity, Rap1B-BODIPY-GDP fluorescence; series mostly up to 154 µM;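 also: nucleotide exchange releases bodipy-GDP from Rap1 and this lowers its fluorescence; nearly all actives have a fitted effect of over 65% in size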; also: potency is read from the fitted curve at half-maximal effect; as to activation: % is scaled to controls: 0 for no effect and ±100 for the full control effect
Sequence of Rap guanine nucleotide exchange factor 4 (Homo sapiens) (Q8WZA2 whole entry, looked up): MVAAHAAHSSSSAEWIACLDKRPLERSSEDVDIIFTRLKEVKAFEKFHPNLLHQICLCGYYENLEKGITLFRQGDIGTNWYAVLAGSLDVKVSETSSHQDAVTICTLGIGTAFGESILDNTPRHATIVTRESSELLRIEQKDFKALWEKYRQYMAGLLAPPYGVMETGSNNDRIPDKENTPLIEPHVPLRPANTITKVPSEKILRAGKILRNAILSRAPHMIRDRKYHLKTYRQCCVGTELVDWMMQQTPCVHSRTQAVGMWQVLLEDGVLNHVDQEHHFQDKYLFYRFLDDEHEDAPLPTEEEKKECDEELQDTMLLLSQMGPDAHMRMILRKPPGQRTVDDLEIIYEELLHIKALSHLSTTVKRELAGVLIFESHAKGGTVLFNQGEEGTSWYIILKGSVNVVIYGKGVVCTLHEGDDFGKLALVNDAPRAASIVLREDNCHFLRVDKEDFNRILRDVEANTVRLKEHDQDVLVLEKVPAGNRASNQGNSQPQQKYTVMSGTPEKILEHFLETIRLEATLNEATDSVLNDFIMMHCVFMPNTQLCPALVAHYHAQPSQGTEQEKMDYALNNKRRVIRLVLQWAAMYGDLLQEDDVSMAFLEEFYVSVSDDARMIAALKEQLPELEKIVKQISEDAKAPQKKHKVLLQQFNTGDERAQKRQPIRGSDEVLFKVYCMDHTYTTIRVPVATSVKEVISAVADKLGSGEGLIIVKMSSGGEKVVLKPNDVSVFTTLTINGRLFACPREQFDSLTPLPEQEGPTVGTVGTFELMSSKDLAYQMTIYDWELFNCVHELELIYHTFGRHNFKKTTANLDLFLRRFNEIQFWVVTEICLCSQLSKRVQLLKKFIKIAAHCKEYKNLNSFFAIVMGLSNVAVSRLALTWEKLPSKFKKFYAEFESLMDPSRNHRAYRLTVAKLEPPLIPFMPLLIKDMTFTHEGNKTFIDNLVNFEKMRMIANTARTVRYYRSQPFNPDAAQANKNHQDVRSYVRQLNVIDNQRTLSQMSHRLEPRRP

[4] = biological target: Rap guanine nucleotide exchange factor 3 (Homo sapiens) (UniProt O95398); assay: Counterscreen qHTS for antagonist of cAMP-regulated guanine nucleotide exchange factor 3 (EPAC1) (AID 1645888); conditions: Rap1B-BODIPY-GDP nucleotide exchange, fluorescence; series mostly up to 154 µM;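 also: fluorescence loss as bound BODIPY-GDP is released from Rap1B; % of control where 0% means no effect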
In short: (§1)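 Rap1B–BODIPY-GDP (250 nM) with 50 uM GDP; compounds pin-transferred to 9.74 nM–152 uM final (activator) or from 7.32 nM upwards (inhibitor). Fluorescence Ex/Em 480/540 nm read at 5 and 30 min, then after adding cAMP or buffer, at room temperature.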

[5] = biological target: Rap guanine nucleotide exchange factor 3 (Homo sapiens) (UniProt O95398); assay: Counterscreen qHTS for agonist of cAMP-regulated guanine nucleotide exchange factor 3 (EPAC1) (AID 1645889); conditions: EPAC1 Rap1B-BODIPY-GDP exchange, fluorescence; series mostly up to 154 µM; also: nearly all actives have a fitted effect of over 40% in size; also: potency is read from the fitted curve at half-maximal effect; as to activation: % of control where 0% means no effect
In short: as §1

COc1ccc(N2C(=O)CSC2c2cccc(F)c2)c(OC)c1 (stereo not given)
inactive: Potency [1] | Potency [2] | activation [3] 2.35% [at 17.1 µM, percent relative to cAMP agonist control] | activity change, negative = inhibition [4] -18.3% [at 30.8 µM] | activation [5] 1.09% [at 30.8 µM]

CCC(C(=O)OC(C)C)c1ccc2ccccc2c1 (stereo not given)
inactive: Potency [1] | Potency [2] | Potency [3] | Potency [4] | Potency [5]

Cc1cc(C)nc(SCC(=O)c2ccc(Cl)cc2)n1
inactive: Potency [1] | Potency [2] | Potency [3] | Potency [4] | Potency [5]

COc1ccccc1Oc1ncnc2c1oc1ccccc12
inactive: Potency [1] | Potency [2] | activation [3] -4.43% [at 17.1 µM, percent relative to cAMP agonist control] | activity change, negative = inhibition [4] 7.03% [at 30.8 µM] | activation [5] 5.04% [at 30.8 µM]

Cc1ccc2nc(N3C(=O)C(O)=C(C(=O)c4ccc(C)o4)C3c3ccc(O)cc3)sc2c1 (stereo not given)
inactive: Potency [2] | Potency [3] | Potency [4] | Potency [5]
active: Potency [1] 37.9 µM

Cc1cc(C(=O)c2ccc3ccccc3c2)c(C)o1
inactive: Potency [1] | Potency [2] | Potency [3] | Potency [4] | Potency [5]

CCCCN(CCCC)Cc1cc(=O)oc2cc(C)c(Cl)cc12
inactive: Potency [1] | Potency [2] | Potency [3] | Potency [4] | Potency [5]

O=S1(=O)[C@H]2CC3O[C@]2(C[C@@H]3c2ccc(F)cc2)CN1Cc1ccc(Cl)cc1
inactive: Potency [1] | Potency [2] | Potency [3] | Potency [4] | Potency [5]

Brc1ccc(C2Nc3cccc4cccc(c34)N2)cc1
inactive: Potency [1] | Potency [2] | Potency [3] | Potency [4] | Potency [5]

Nc1nnc(CC(=O)N/N=C/c2cc([N+](=O)[O-])cc(Br)c2O)s1
inactive: Potency [2] | Potency [3] | Potency [4] | Potency [5]
active: Potency [1] 10.7 µM

COc1cc(/C=C2\SC(=S)N(NC(=O)c3ccc(O)cc3)C2=O)ccc1O
active: Potency [1] 75.7 µM
inactive: Potency [2] | Potency [3] | Potency [4] | Potency [5]

CC(=NNC(=O)c1ccncc1)c1ccc2ccccc2c1O
active: Potency [2] 100 µM | Potency [3] 112 µM | Potency [5] 39.8 µM
inactive: Potency [1] | Potency [4]

C=CCn1c(Cc2ccccc2)nc2c(cnn2-c2ccccc2)c1=O
inactive: Potency [1] | Potency [2] | Potency [3] | Potency [4] | Potency [5]

COc1ccc(N(C(=O)c2snc(C(N)=O)c2N)C(C(=O)NC2CCCC2)c2cccs2)cc1OC (stereo not given)
active: Potency [1] 33.8 µM
inactive: Potency [2] | Potency [3] | Potency [4] | Potency [5]

Cc1ccc(Cc2c(-c3cccc(Cl)c3)nc3ccc(Br)cn23)cc1
inactive: Potency [2] | Potency [3] | Potency [4] | Potency [5]
active: Potency [1] 75.7 µM

Cc1ccc(Cl)cc1N1CCN(C(=O)c2cccc3c(=O)c(C)c(-c4ccccc4)oc23)CC1
inactive: Potency [1] | Potency [2] | activation [3] 13% [at 17.1 µM, percent relative to cAMP agonist control] | activity change, negative = inhibition [4] -10.3% [at 30.8 µM] | activation [5] 25.9% [at 30.8 µM]

CC(C)(C(=O)N1CCC1(C)C(=O)NS(=O)(=O)c1cccc(Cl)c1)c1ccccc1 (stereo not given)
inactive: Potency [2] | Potency [3] | Potency [4] | Potency [5]
active: Potency [1] 75.7 µM

Cc1cc(S(=O)(=O)N2CCN(CC(=O)N(C)Cc3ccccc3)CC2)ccc1Br
inactive: Potency [1] | Potency [2] | Potency [3] | Potency [4] | Potency [5]

Cc1cccc(C)c1OCC(=O)Nc1ccccc1N1CCCCC1
inactive: Potency [1] | Potency [2] | Potency [3] | Potency [4] | Potency [5]

COc1ccc(OC)c(NC(=O)C2(C)CCN2Cc2ccsc2)c1 (stereo not given)
inactive: Potency [1] | Potency [2] | Potency [3] | Potency [4] | Potency [5]

CCOC(=O)C1=C(N)c2ccccc2CC1C1CCCC1 (stereo not given)
inactive: Potency [1] | Potency [2] | Potency [3] | Potency [4] | Potency [5]

COc1cc(/C=C2/C(=O)NN(c3ccc(Cl)c(Cl)c3)C2=O)cc([N+](=O)[O-])c1O
inactive: Potency [2] | Potency [3] | Potency [4] | Potency [5]
active: Potency [1] 6.75 µM

COc1cc(/C=C(\C#N)c2nc3ccccc3s2)cc([N+](=O)[O-])c1O
active: Potency [1] 16.9 µM
inactive: Potency [2] | Potency [3] | Potency [4] | Potency [5]

COC(=O)C1=C(C)N(CCCC(=O)O)C(=O)NC1c1ccc(-c2ccccc2)cc1 (stereo not given)
inactive: Potency [1] | Potency [2] | Potency [3] | Potency [4] | Potency [5]

Cc1ccc(/C=C2\S/C(=N/S(=O)(=O)c3cccs3)NC2=O)cc1
inactive: Potency [2] | Potency [3] | Potency [4] | Potency [5]
active: Potency [1] 67.5 µM

CCCc1cc(=O)oc2cc(C)cc(OCC(=O)N[C@@H](CSCc3ccccc3)C(=O)O)c12
inactive: Potency [1] | Potency [2] | Potency [3] | Potency [4] | Potency [5]

CN(C)c1ccccc1-c1cc(NC=O)c2ncc(-c3cccc(C(F)(F)F)c3)n2c1
active: Potency [1] 47.8 µM
inactive: Potency [2] | Potency [3] | Potency [4] | Potency [5]

CC(C)CSC1=NSC2=NC(=O)/C(=C\c3coc4ccccc4c3=O)C(=N)N12
active: Potency [3] 112 µM
inactive: Potency [1] | Potency [2] | Potency [4] | Potency [5]

CS/C(Nc1cc(Cl)ccc1Cl)=C(/C#N)C(=O)c1ccco1
inactive: Potency [2] | Potency [3] | Potency [4] | Potency [5]
active: Potency [1] 67.5 µM

COc1ccccc1C1CC(=O)Oc2cc(C)cc(C)c21 (stereo not given)
inactive: Potency [1] | Potency [2] | activation [3] 3.14% [at 17.1 µM, percent relative to cAMP agonist control] | activity change, negative = inhibition [4] -8.23% [at 30.8 µM] | activation [5] 7.71% [at 30.8 µM]

O=C(c1ccccc1)c1cccc2ccccc12
inactive: Potency [1] | Potency [2] | activation [3] 6.02% [at 17.1 µM, percent relative to cAMP agonist control] | activity change, negative = inhibition [4] -2.88% [at 30.8 µM] | activation [5] 19% [at 30.8 µM]

CNc1nc(C)cc(C)c1S(=O)(=O)c1ccc(C)cc1
inactive: Potency [1] | Potency [2] | activation [3] 6.77% [at 17.1 µM, percent relative to cAMP agonist control] | activity change, negative = inhibition [4] -11.2% [at 30.8 µM] | activation [5] 14.5% [at 30.8 µM]

CCCNC(=O)Cn1c(=O)/c(=C/c2ccc(-c3ccc([N+](=O)[O-])cc3)o2)s/c1=C\C(=O)C(C)(C)C
inactive: Potency [2] | Potency [3] | Potency [4]
active: Potency [1] 37.9 µM | Potency [5] 5.01 µM

O=C(O)c1ccccc1N=N/C(=N/Nc1cc(S(=O)(=O)O)ccc1O)c1ccccc1
active: Potency [1] 44.7 µM
inactive: Potency [2] | activation [3] -5.11% [at 17.1 µM, percent relative to cAMP agonist control] | activity change, negative = inhibition [4] -3.19% [at 30.8 µM] | activation [5] -1.6% [at 30.8 µM]

COc1cc(C(c2c(C(=O)O)[nH]c3ccccc23)c2c(C(=O)O)[nH]c3ccccc23)ccc1OCc1ccccc1
active: Potency [1] 15.1 µM
inactive: Potency [2] | Potency [3] | Potency [4] | Potency [5]

CCOC(=O)c1c(NC(=O)/C=C/c2ccc3c(c2)OCO3)sc(C)c1CC
inactive: Potency [1] | Potency [2] | Potency [3] | Potency [4] | Potency [5]

CC(C)(C)c1ccc(OCC(=O)Nc2ccc(C(=O)Nc3ccccc3C(=O)O)cc2)cc1
active: Potency [1] 75.7 µM
inactive: Potency [2] | Potency [3] | Potency [4] | Potency [5]

C=CCn1c(SC(F)F)nc2scc(-c3ccco3)c2c1=O
inactive: Potency [1] | Potency [2] | Potency [3] | Potency [4] | Potency [5]

c1ccc(C(c2ccccc2)c2ccn[nH]2)cc1
inactive: Potency [1] | Potency [2] | activation [3] 1.43% [at 17.1 µM, percent relative to cAMP agonist control] | activity change, negative = inhibition [4] -9.38% [at 30.8 µM] | activation [5] 11.3% [at 30.8 µM]

Cc1ccc(C)c(N2CCN(C(=O)CCCn3c(=O)c4cccn4c4cccnc43)CC2)c1
inactive: Potency [1] | Potency [2] | activation [3] 6.05% [at 17.1 µM, percent relative to cAMP agonist control] | activity change, negative = inhibition [4] -21.9% [at 30.8 µM]
active: Potency [5] 0.0089 µM

COc1ccc([C@H]2CC(=O)C=C(c3cc(OC)ccc3OC)C2)cc1
inactive: Potency [1] | Potency [2] | Potency [3] | Potency [4] | Potency [5]

Cc1ccc(S(=O)(=O)NN2C(=O)/C(=C/c3cccc(F)c3)SC2=S)cc1
inactive: Potency [2] | Potency [3] | Potency [4] | Potency [5]
active: Potency [1] 23.9 µM

Cc1ccc(NC(=O)COC(=O)c2ccccc2-c2nc3ccccc3s2)c(C)c1
inactive: Potency [1] | Potency [2] | Potency [3] | Potency [4] | Potency [5]

CN(CCC#N)C(=O)COC(=O)c1c2c(nc3ccccc13)/C(=C\c1ccco1)CC2
inactive: Potency [2] | Potency [3] | Potency [4] | Potency [5]
active: Potency [1] 9.53 µM

O=C(O)CN1C(=O)/C(=C\c2cc(Br)ccc2OCc2ccccc2Cl)SC1=S
inactive: Potency [2] | Potency [3] | Potency [4] | Potency [5]
active: Potency [1] 33.8 µM
